# Measurements as given in article PMC11995724, “Antibiotic target discovery by integrated phenotypic and activity-based profiling of electrophilic fragments” (Cell chemical biology, 2025).
# Among all 3,200 compounds or so, about 110 (3.4%) showed an effect of 50% or more. This excerpt belongs to a sample that is enriched for strong results.
# Test system: T1, V. cholerae SAD30
# T1 construct: SAD30
# Set-up: species or system S. aureus MSSA476 (TSB) or V. cholerae SAD30 (LB); 384-well bacterial growth screen at 25 uM, OD600 relative to DMSO control
# Conditions: relative growth, OD600, LB; 25 µM; inhibitor
row,Structure (SMILES),% of control remaining [%]
1,"Cc1oc(C(=O)O)cc1C(=O)CCl [10-M21, 4-(2-chloroacetyl)-5-methylfuran-2-carboxylic acid]",100.37
2,"Cc1cc(C(=O)CCl)c(C)n1CCc1cccs1 [10-F16, 2-chloro-1-{2,5-dimethyl-1-[2-(thiophen-2-yl)ethyl]-1H-pyrrol-3-yl}ethan-1-one]",110.189
3,"O=C(CCl)c1cc2c3c(c1)CC(=O)N3CCC2 [10-G16, 6-(2-chloroacetyl)-1-azatricyclo[6.3.1.0,4,12]dodeca-4(12),5,7-trien-2-one]",27.7421
4,"CC(C)NC(=O)C(C#N)=Cc1ccccc1 [8-L05, 2-cyano-3-phenyl-N-(propan-2-yl)prop-2-enamide]",76.8865
5,"Cc1cc(C(=O)CCl)c(C)s1 [10-K16, 2-chloro-1-(2,5-dimethylthiophen-3-yl)ethan-1-one]",28.6772
6,"O=C1C=CC(=O)N1c1ccc(OC(F)(F)F)cc1 [10-J19, 1-[4-(trifluoromethoxy)phenyl]-2,5-dihydro-1H-pyrrole-2,5-dione]",30.0799
7,"O=C(CCl)NCCc1c(F)cccc1F [5-F20, 2-chloro-N-[2-(2,6-difluorophenyl)ethyl]acetamide]",99.5272
8,"Cc1cc(C(=O)C(C)Cl)c(C)n1-c1ccc(OC(F)F)cc1 (stereo not drawn) [10-E10, 2-chloro-1-{1-[4-(difluoromethoxy)phenyl]-2,5-dimethyl-1H-pyrrol-3-yl}propan-1-one]",97.7206
9,"N#CC(=Cc1ccc(C#N)cc1)C(=O)N1CCCC1 [9-P21, 4-[2-cyano-2-(pyrrolidine-1-carbonyl)eth-1-en-1-yl]benzonitrile]",93.8817
10,"COc1cc([N+](=O)[O-])ccc1N1C(=O)C=CC1=O [10-H13, 1-(2-methoxy-4-nitrophenyl)-2,5-dihydro-1H-pyrrole-2,5-dione]",24.625
11,"CC(Cl)C(=O)N[C@H]1C[C@H](C)S(=O)(=O)c2sccc21 (stereo partly drawn) [6-B22, 2-chloro-N-[(2S,4S)-2-methyl-1,1-dioxo-2H,3H,4H-1lambda6-thieno[2,3-b]thiopyran-4-yl]propanamide]",103.289
12,"CC1Cc2cc(C(=O)CCl)ccc2N1S(C)(=O)=O (stereo not drawn) [10-A04, 2-chloro-1-(1-methanesulfonyl-2-methyl-2,3-dihydro-1H-indol-5-yl)ethan-1-one]",89.6162
13,"C=CC(=O)NCCn1nc(C)cc1C [3-M13, N-[2-(3,5-dimethyl-1H-pyrazol-1-yl)ethyl]prop-2-enamide]",97.7357
14,"Cc1cc(CO[C@H]2CC[C@H](NC(=O)CCl)CC2)on1 [6-K19, 2-chloro-N-[(1r,4r)-4-[(3-methyl-1,2-oxazol-5-yl)methoxy]cyclohexyl]acetamide]",92.9756
15,"O=C1C=CC(=O)N1c1cccc([N+](=O)[O-])c1 [10-P15, 1-(3-nitrophenyl)-2,5-dihydro-1H-pyrrole-2,5-dione]",35.6906
16,"CCOC=C(C#N)C(=O)N1CCN(S(=O)(=O)c2cc[nH]n2)CC1 [9-D06, 3-ethoxy-2-[4-(1H-pyrazole-3-sulfonyl)piperazine-1-carbonyl]prop-2-enenitrile]",86.1319
17,"COc1cc(C=C(C#N)C(=O)Nc2cccc(C)c2)c2c(c1)CC(C)O2 (stereo not drawn) [8-N22, 2-cyano-3-(5-methoxy-2-methyl-2,3-dihydro-1-benzofuran-7-yl)-N-(3-methylphenyl)prop-2-enamide]",77.7022
18,"O=C(CCl)Nc1cccc(S(=O)(=O)N2CCOCC2)c1 [4-P08, 2-chloro-N-[3-(morpholine-4-sulfonyl)phenyl]acetamide]",121.458
19,"O=C1C=CC(=O)N1c1ccc(F)cc1F [10-F15, 1-(2,4-difluorophenyl)-2,5-dihydro-1H-pyrrole-2,5-dione]",26.4952
20,"O=C(CCl)Nc1ccc(Cl)c(S(=O)(=O)N2CCCCC2)c1 [4-P14, 2-chloro-N-[4-chloro-3-(piperidine-1-sulfonyl)phenyl]acetamide]",110.589
21,"N#Cc1ccc(N2C(=O)C=CC2=O)cc1 [10-B09, 4-(2,5-dioxo-2,5-dihydro-1H-pyrrol-1-yl)benzonitrile]",24.9367
22,"O=C(CCl)NC1CC(=O)N(c2cccc(C(F)(F)F)c2)C1 (stereo not drawn) [5-E09, 2-chloro-N-{5-oxo-1-[3-(trifluoromethyl)phenyl]pyrrolidin-3-yl}acetamide]",100.2
23,"Cc1cc(C(=O)CCl)c(C)n1C(C)c1ccccc1 (stereo not drawn) [10-P17, 2-chloro-1-[2,5-dimethyl-1-(1-phenylethyl)-1H-pyrrol-3-yl]ethan-1-one]",96.4738
24,"CN(CCOc1ccc(Cl)cc1)C(=O)CCl [5-D16, 2-chloro-N-[2-(4-chlorophenoxy)ethyl]-N-methylacetamide]",80.0252
25,"C=CC(=O)NCc1ccno1 [1-O07, N-[(1,2-oxazol-5-yl)methyl]prop-2-enamide]",86.846
26,"Cc1cc(C)c(C(=O)CCl)c(C)c1 [10-C08, 2-chloro-1-(2,4,6-trimethylphenyl)ethan-1-one]",98.9675

row,Structure (SMILES),% of control remaining [%]
1,"CCN(CC)S(=O)(=O)c1cccc(NC(=O)CCl)c1 [4-M07, 2-chloro-N-[3-(diethylsulfamoyl)phenyl]acetamide]",105.931
2,"Cc1cc(C(=O)CCl)c(C)c(C)c1C [10-I06, 2-chloro-1-(2,3,4,5-tetramethylphenyl)ethan-1-one]",98.9675
3,"Cn1ncc(C(=O)CCl)n1 [10-J10, 2-chloro-1-(2-methyl-2H-1,2,3-triazol-4-yl)ethan-1-one]",112.838
4,"O=C(CCl)NCCc1ccc(Cl)cc1Cl [6-M16, 2-chloro-N-[2-(2,4-dichlorophenyl)ethyl]acetamide]",96.0091
5,"COc1ccc([N+](=O)[O-])cc1N1C(=O)C=CC1=O [10-P13, 1-(2-methoxy-5-nitrophenyl)-2,5-dihydro-1H-pyrrole-2,5-dione]",32.7294
6,"COc1cccc(NC(=O)C(C)Cl)c1 (stereo not drawn) [6-I03, 2-chloro-N-(3-methoxyphenyl)propanamide]",100.863
7,"COc1ccc(Cc2cnc(NC(=O)CCl)s2)cc1 [4-F17, 2-chloro-N-{5-[(4-methoxyphenyl)methyl]-1,3-thiazol-2-yl}acetamide]",111.451
8,"O=C(CCl)NC(c1cc(F)ccc1F)C(F)F (stereo not drawn) [7-F22, 2-chloro-N-[1-(2,5-difluorophenyl)-2,2-difluoroethyl]acetamide]",92.5161
9,"CC(C)N(Cc1ccc(N(C)C)cc1)C(=O)CCl [5-E06, 2-chloro-N-{[4-(dimethylamino)phenyl]methyl}-N-(propan-2-yl)acetamide]",100.2
10,"COc1ccc(N2C(=O)C=CC2=O)c(OC)c1 [10-J15, 1-(2,4-dimethoxyphenyl)-2,5-dihydro-1H-pyrrole-2,5-dione]",26.9628
11,"C=CC(=O)N1CCC(F)CC1 [1-D14, 1-(4-fluoropiperidin-1-yl)prop-2-en-1-one]",79.2444
12,"COc1ccc([N+](=O)[O-])cc1NC(=O)CCl [4-P17, 2-chloro-N-(2-methoxy-5-nitrophenyl)acetamide]",111.969
13,"C=CC(=O)NCc1cnc(-c2ccc(C(F)(F)F)cc2)s1 [1-C13, N-({2-[4-(trifluoromethyl)phenyl]-1,3-thiazol-5-yl}methyl)prop-2-enamide]",68.9088
14,"Cc1cc(C(=O)CCl)c(F)cc1F [10-O03, 2-chloro-1-(2,4-difluoro-5-methylphenyl)ethan-1-one]",34.9114
15,"COc1ccc(CCN2C(=O)C=CC2=O)cc1OC [10-H07, 1-[2-(3,4-dimethoxyphenyl)ethyl]-2,5-dihydro-1H-pyrrole-2,5-dione]",98.344
16,"COc1ccc(-n2c(C)c(C)c(C#N)c2NC(=O)CCl)cc1 [4-F20, 2-chloro-N-[3-cyano-1-(4-methoxyphenyl)-4,5-dimethyl-1H-pyrrol-2-yl]acetamide]",105.413
17,"O=C(CCl)Cc1c(F)cccc1Cl [10-D20, 1-chloro-3-(2-chloro-6-fluorophenyl)propan-2-one]",36.1582
18,"Cc1cc(C(=O)CCl)c(C)[nH]1 [10-J08, 2-chloro-1-(2,5-dimethyl-1H-pyrrol-3-yl)ethan-1-one]",99.1233
19,"CC(NC(=O)CCl)C(=O)N1CCS(=O)(=O)CC1 (stereo not drawn) [5-K14, 2-chloro-N-[1-(1,1-dioxo-1lambda6-thiomorpholin-4-yl)-1-oxopropan-2-yl]acetamide]",88.7675
20,"CC(Cl)C(=O)N(C)CCOc1ccc(Cl)cc1 (stereo not drawn) [6-C12, 2-chloro-N-[2-(4-chlorophenoxy)ethyl]-N-methylpropanamide]",74.0165
21,"COc1ccc(C=C(C#N)C(=O)Nc2c(C)cccc2C)cc1OC [8-A17, 2-cyano-3-(3,4-dimethoxyphenyl)-N-(2,6-dimethylphenyl)prop-2-enamide]",86.6757
22,"CS(=O)(=O)NCCc1ccc(C(=O)CCl)cc1 [10-D06, N-{2-[4-(2-chloroacetyl)phenyl]ethyl}methanesulfonamide]",99.5909
23,"N#CC(=Cc1cccc(-c2ccncc2)c1)C(=O)NCc1ccco1 [9-B06, 2-cyano-N-[(furan-2-yl)methyl]-3-[3-(pyridin-4-yl)phenyl]prop-2-enamide]",87.4915
24,"COc1cc(Cl)c(C)cc1NC(=O)C(C)Cl (stereo not drawn) [6-C15, 2-chloro-N-(4-chloro-2-methoxy-5-methylphenyl)propanamide]",86.6054
25,"N#CC(=Cc1ccc(O)cc1)C(=O)NCCc1c(F)cccc1F [9-I16, 2-cyano-N-[2-(2,6-difluorophenyl)ethyl]-3-(4-hydroxyphenyl)prop-2-enamide]",83.8205
